The source of these data is PubChem BioAssay (NCI).

Among the test systems are HCT-15 colon; HT29 colon; SNB-75 CNS; SNB-19 CNS; U251 CNS; PC-3 prostate; SK-MEL-5 melanoma; UACC-62 melanoma; LOX IMVI melanoma; SK-MEL-28 melanoma.
Holding throughout (test): NCI-60 one-dose screen, 48 h (100 = growth as untreated, 0 = no growth, -100 = all killed)
Common to all, as to details: 10 µM unless noted

The structures appear in SMILES notation. About 83,000 compounds went through this panel and 20% of them were active in at least one assay; those are over-represented in the sample as a whole.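 Interpretation: 100, growth as untreated; towards 0, rising growth inhibition; 0, no net growth; 0 to -100, cell death. Compounds scoring below 10 were considered active.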 Values without a mark were called inactive. Active and inactive are the calls of the source.

Consider `O=C(Nc1cc(F)cc2cccnc12)c1cnc(N2CCNCC2)cn1`, for which the growth in the assay on HCT-15 colon is 40.5%; with HT29 colon, 36.8%; in the assay on SNB-75 CNS it was 82.7%; in the assay with SNB-19 CNS, 87.7%; with U251 CNS, 63.6%; in the assay on PC-3 prostate, 63%. Also, the growth is 91.1% in the assay with SK-MEL-5 melanoma, 101% with UACC-62 melanoma, 65.8% in the assay with LOX IMVI melanoma and 97.4% in the assay with SK-MEL-28 melanoma.

`CCOC(CNC(=O)c1cccc([N+](=O)[O-])c1)OCC`: the growth with HCT-15 colon is 99.7%; in the assay on HT29 colon, 111%; with SNB-75 CNS, 82.6%; with SNB-19 CNS, 103%; in the assay on U251 CNS, 97.6%; in the assay with PC-3 prostate it was 102%. The growth with SK-MEL-5 melanoma was 89.2%; in the assay on UACC-62 melanoma it was 88%; in the assay on LOX IMVI melanoma, 89.1%; with SK-MEL-28 melanoma it was 106%.

Turning to `C=CC1=C(C)C2=NC1=CC1=NC(=CC3=C(C)C4=C(O)C(C(=O)O)C(=C5NC(=C2)C(C)C5CCC(=O)O)C4=N3)C(CC)=C1C` (stereo not given), the growth in the assay on HCT-15 colon is 105%; in the assay on HT29 colon it was 105%; in the assay with SNB-75 CNS, 94.5%; in the assay on SNB-19 CNS, 112%; in the assay with U251 CNS, 124%; with PC-3 prostate, 89.3%. Besides, the growth with SK-MEL-5 melanoma is 102%; in the assay with UACC-62 melanoma, 107%; in the assay with LOX IMVI melanoma, 108%; in the assay with SK-MEL-28 melanoma, 104%.

For the compound `COCCCNc1nc(NC(=O)c2cc(OC)cc(OC)c2)cc(-c2cccnc2)n1`, the growth in the assay with HCT-15 colon was 90.3%; with HT29 colon, 95.5%; in the assay with SNB-75 CNS, 73.1%; in the assay with SNB-19 CNS, 98.3%; in the assay with U251 CNS it was 96.8%; in the assay on PC-3 prostate, 87.3%. In addition, the growth in the assay with SK-MEL-5 melanoma was 72.4%; in the assay on UACC-62 melanoma, 111%; with LOX IMVI melanoma, 94.5%; in the assay with SK-MEL-28 melanoma, 105%.

As for `O=[N+]([O-])c1cc([N+](=O)[O-])c(C(F)(F)F)cc1NN=C(c1ccc(O)cc1)c1ccc(O)cc1`, the growth was 13.7% in the assay with HCT-15 colon; 91.6% with HT29 colon; 92.7% in the assay with SNB-75 CNS; -4.43% (active) with SNB-19 CNS; 26.2% in the assay with U251 CNS; 51.1% in the assay with PC-3 prostate. Moreover, the growth in the assay with SK-MEL-5 melanoma is -96.7% (active); with UACC-62 melanoma it was 60.6%; in the assay on LOX IMVI melanoma it was 14%; with SK-MEL-28 melanoma it was 94.8%.

With `Cc1ccccc1OC(=O)c1cccc(Cl)c1`, the growth in the assay on HCT-15 colon was 104%; in the assay with HT29 colon, 103%; in the assay with SNB-75 CNS, 86.2%; in the assay with SNB-19 CNS, 109%; in the assay on U251 CNS it was 129%; with PC-3 prostate, 92.2%. The growth was 103% in the assay on SK-MEL-5 melanoma, 105% in the assay with UACC-62 melanoma, 98% in the assay with LOX IMVI melanoma and 113% in the assay on SK-MEL-28 melanoma.

As to `O=C(Nc1cccc2ccccc12)c1cc2ccccc2cc1O`, the growth with HCT-15 colon was 19.1%; in the assay with HT29 colon, 68.9%; in the assay on SNB-75 CNS it was 12.8%; in the assay with SNB-19 CNS it was 22.9%; in the assay with U251 CNS, 8.21% (active); with PC-3 prostate, 2.08% (active). In addition, the growth is -57.3% (active) in the assay with SK-MEL-5 melanoma, 17.4% with UACC-62 melanoma, 13.7% with LOX IMVI melanoma and 45.7% with SK-MEL-28 melanoma.

As to `Cc1cnc([C@]23CC[C@@H](C)[C@H](C)[C@H]2C2=CC[C@@H]4[C@@]5(C)Cc6c([nH]c7ccccc67)C(C)(C)[C@@H]5CC[C@@]4(C)[C@]2(C)CC3)o1`, the growth is 66.8% [100 µM] in the assay on HCT-15 colon; 25.7% [100 µM] in the assay on HT29 colon; 62.4% [100 µM] in the assay on SNB-75 CNS; 35.6% [100 µM] with SNB-19 CNS; 41.7% [100 µM] with U251 CNS; 55.4% [100 µM] in the assay on PC-3 prostate. In addition, the growth in the assay with SK-MEL-5 melanoma is 29% [100 µM]; in the assay with UACC-62 melanoma, 24.4% [100 µM]; with LOX IMVI melanoma, 17.3% [100 µM]; with SK-MEL-28 melanoma, 20.3% [100 µM].

With `N=C(N)c1ccc(-c2ccc(-c3ccc(-c4cccs4)s3)s2)cc1F`, the growth is 84.5% with HCT-15 colon; 72.6% in the assay on HT29 colon; 84.8% with SNB-75 CNS; 91.6% in the assay on SNB-19 CNS; 101% with U251 CNS; 92.6% in the assay with PC-3 prostate. The growth was 96.7% in the assay on SK-MEL-5 melanoma, 97.2% in the assay on UACC-62 melanoma, 95.9% in the assay with LOX IMVI melanoma and 101% in the assay with SK-MEL-28 melanoma.

Regarding `Cc1cc(C)c(O)c(CNCCCCCCNCc2cc(C)cc(C)c2O)c1`, the growth in the assay with HCT-15 colon was -53.2% (active); in the assay on HT29 colon, -6.14% (active); with SNB-75 CNS it was -23.7% (active); in the assay on SNB-19 CNS, -46.1% (active); in the assay with U251 CNS it was -59.2% (active); in the assay on PC-3 prostate, 34.7%. For the same compound, the growth with SK-MEL-5 melanoma was -91.8% (active); in the assay on UACC-62 melanoma it was -68.9% (active); in the assay with LOX IMVI melanoma it was -85% (active); in the assay with SK-MEL-28 melanoma, -82.6% (active).

As to `O=C(OCc1ccc2c(Cl)cc(Cl)c(O)c2n1)N1CCNCC1`, the growth was 18.5% with HCT-15 colon; 80.6% in the assay with HT29 colon; 48.4% in the assay with SNB-75 CNS; 37% in the assay on SNB-19 CNS; 16.2% in the assay on U251 CNS; 29.8% in the assay with PC-3 prostate. Moreover, the growth in the assay on SK-MEL-5 melanoma is 35.7%; in the assay on UACC-62 melanoma it was 24.5%; with LOX IMVI melanoma it was 32.7%; in the assay with SK-MEL-28 melanoma, 70.4%.

As to `CCOC(=O)C(C(C)=O)c1nc2sc3cc(Cl)c(Cl)cc3n2c(=O)c1C#N` (stereo not given), the growth is 109% in the assay on HCT-15 colon; 107% in the assay on HT29 colon; 73% in the assay with SNB-75 CNS; 93% in the assay on SNB-19 CNS; 111% in the assay with U251 CNS; 83.9% in the assay with PC-3 prostate. For the same compound, the growth was 74.3% with SK-MEL-5 melanoma, 85.8% in the assay on UACC-62 melanoma, 98.1% in the assay with LOX IMVI melanoma and 125% in the assay with SK-MEL-28 melanoma.

On to `CCCN1CC(c2ccc(OC)c(OC)c2)=C(c2cn(C(=O)OCC)c3ccccc23)C1=O`, for which the growth with HCT-15 colon was 25.9%; in the assay on HT29 colon, 14.5%; in the assay on SNB-75 CNS, -14.1% (active); with SNB-19 CNS it was 50.3%; in the assay with U251 CNS it was 46.7%; in the assay with PC-3 prostate, 32.4%. Besides, the growth with SK-MEL-5 melanoma is 22.9%; with UACC-62 melanoma it was 18.3%; in the assay on LOX IMVI melanoma it was 49.6%; in the assay with SK-MEL-28 melanoma, 73.1%.
